What all share (assay): NCI-60 one-dose screen, 48 h (100 = growth as untreated, 0 = no growth, -100 = all killed)
What all share (settings): 10 µM unless noted

Test [1] has as its system NCI-H23 lung.
In test [2] the test system is NCI-H226 lung.
Test [3] deals with NCI-H322M lung.
For test [4], the system named is HOP-62 NSCLC.
Test [5] deals with NCI-H460 lung.
Test [6] relates to HOP-92 NSCLC.
Test [7] relates to NCI-H522 lung.
For test [8], the system named is A549/ATCC NSCLC.
Test [9] deals with 786-0 renal.
The subject of test [10] is COLO 205 colon.
Test [11] concerns DU-145 prostate.
For test [12], the system named is K-562 leukemia.
Test [13] deals with MALME-3M melanoma.
For test [14], the system named is MDA-MB-231 breast.
For test [15], the system named is RXF 393 renal.
Test [16] deals with SF-268 CNS.
The test system of test [17] is SF-295 CNS.
For test [18], the system named is SF-539 CNS.
The test system of test [19] is UACC-257 melanoma.
The subject of test [20] is M14 melanoma.

Drawing on PubChem BioAssay (NCI), this text covers growth for eight compounds.

Compounds without any hit were thinned out: in the full panel of roughly 83,000, 20% have a hit.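 Assay: single dose, 48 h. Readout: percent growth (0 = no net growth; negative = cell death). Active: <10.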 Unmarked numbers belong to inactive results. The source made the active and inactive calls.

On to `CC(C)(C)n1cc(-c2ccnc(NCCNS(=O)(=O)c3ccc(F)cc3)c2)c(-c2cccc(O)c2)n1`, for which the growth was 58.2% in test [1]; 50.4% in test [2]; 72.3% in test [3]; 78.9% in [4]; 29.8% in [5]; 58.3% in test [6]. Moreover, the growth in test [7] was 50.4%; in [8], 47.5%; in test [9], 26%; in test [10], -2.98% (active); in test [11] it was 74.9%; in test [12], 15.4%. Besides, the growth in test [13] is 53.5%; in [14] it was 41%; in test [15], 60%; in [16], 54.7%; in [17] it was 42.5%; in test [18] it was 58.3%. The growth in test [19] is 64.9%; in test [20], 46.2%.

On to `C=C(C)[C@@H]1C[C@@H]2Cc3cc(Cl)ccc3N1O2`, for which the growth in test [1] was 99.8%; in test [2], 101%; in test [3] it was 111%; in [4], 93.4%; in test [5] it was 102%; in test [6], 25.2%. Further, the growth in test [7] is 116%; in test [8], 95.4%; in [9] it was 102%; in test [10] it was 105%; in test [11], 123%; in test [12], 97.7%. The growth is 91.4% in test [13]; 99.2% in [14]; 104% in [15]; 106% in test [16]; 108% in test [17]; 99.6% in test [18]. Moreover, the growth in [19] is 102%; in [20] it was 95.3%.

Turning to `Cc1ccc(-c2csc(NC(=O)CCCCl)n2)cc1`, the growth in test [1] is 93.1%; in test [2] it was 78.5%; in test [3], 87.4%; in test [4], 101%; in [5], 103%; in test [6], 74.8%. Besides, the growth in test [7] was 83.5%; in [8] it was 90.5%; in [9] it was 87.3%; in test [10], 112%; in [11] it was 99.9%; in [12] it was 74.6%. The growth was 94% in test [13]; 95.8% in test [14]; 105% in [15]; 85.8% in test [16]; 83.5% in test [17]; 96.3% in [18]. Further, the growth in test [19] and in [20] was 103% each time.

Turning to `CN(C[C@H]1Cc2c(cccc2N2CCN(c3ncccn3)CC2)CN1)[C@H]1CCCc2cccnc21`, the growth in [1] is 45.5%; in test [2] it was 39.4%; in test [3] it was 50.3%; in [4], 17.2%; in [5], 20.7%; in test [6], 27.4%. The growth in test [7] is 52.6%; in test [8] it was 25.7%; in test [9] it was 39.5%; in test [10], 10.2%; in test [11], 55%; in test [12], 8.04% (active). Further, the growth in test [13] is 82.7%; in [14] it was 52.9%; in test [15], 57.6%; in test [16] it was 60%; in [17], 44.4%; in [18] it was 55.5%. Also, the growth is 55.1% in test [19] and 53.7% in [20].

In the case of `C=C1CCC2C3(C)COC(C)(C)OC3CCC2(C)C1C/C=C1/C(=O)OCC1Oc1ccccc1OC` (stereo not given), the growth in test [1] is 92.2%; in test [2] it was 79.7%; in test [3], 96.6%; in test [4], 105%; in test [5] it was 102%; in [6], 116%. The growth in test [7] is 17.5%; in test [8], 97.7%; in test [9], 99.9%; in test [10], 102%; in test [11] it was 78.9%; in test [12], 21.7%. Moreover, the growth is 112% in test [13]; 103% in [14]; 93.3% in test [15]; 99.7% in [16]; 101% in test [17]; 83% in test [18]. Besides, the growth was 85.3% in test [19] and 72.3% in test [20].

Regarding `C=C1CCC2C3(C)COC(c4c(OC)cccc4OC)OC3CCC2(C)C1C/C=C1/C(=O)OCC1O` (stereo not given), the growth in [1] was 80%; in test [2] it was 80.2%; in test [3], 70.3%; in test [4], 104%; in test [5] it was 89%; in [6], 46.7%. In addition, the growth in test [7] is 24.6%; in test [8], 47.9%; in test [9] it was 90.3%; in test [10] it was -15.2% (active); in [11] it was 21%; in test [12], 37.9%. Also, the growth is 109% in test [13]; 86.7% in [14]; -28.7% (active) in test [15]; 67% in test [16]; 85.1% in test [17]; 66.7% in test [18]. The values for the growth in test [19] and in test [20] were 59.6% and 39.9%, respectively.

Turning to `O=c1ccn(C2CC(O)C(O)C(CO)O2)c(=O)[nH]1` (stereo not given), the growth in test [1] is 110%; in [2], 142%; in [3], 131%; in test [4] it was 107%; in test [5] it was 124%; in [6], 121%. Moreover, the growth was 148% in test [7]; 118% in test [8]; 109% in test [9]; 113% in test [10]; 121% in [11]; 109% in test [12]. Moreover, the growth in test [13] was 112%; in test [14], 116%; in test [15], 245%; in [16], 122%; in test [17], 112%; in test [18] it was 107%. Also, the results for the growth in test [19] and in test [20] were 112% and 105%, respectively.

For `Cc1ccc(S(=O)(=O)C2=C3C(=C(c4ccccc4)c4ccccc43)CN(S(=O)(=O)c3ccc(C)cc3)C2)cc1`, the growth in [1] is 47.1%; in test [2], 79.1%; in [3] it was 93.8%; in test [4], 88.6%; in [5], 63.8%; in test [6], 3.21% (active). Besides, the growth in test [7] was -45.9% (active); in test [8], 70.9%; in test [9], 5.02% (active); in test [10] it was 71.3%; in test [11] it was 68.2%; in test [12] it was 18%. Also, the growth was 72% in test [13]; 48.8% in test [14]; 47.1% in [15]; 45.3% in [16]; 68.3% in [17]; 74.1% in test [18]. The growth in test [19] is 91%; in test [20], 70.7%.
